Source: the supplement of paper PMC6763611

What follows are compounds tested on Plasmodium falciparum NF54 (assay: growth inhibition relative to untreated control; higher = more inhibition). Conditions: 1 µM; minimal medium (MM); 72 h.
Summary of the method: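 In dark 96-well half-area plates, each well held 100 μL of P. falciparum NF54 ring-stage culture at 1% parasitemia and 1% hematocrit. The cultures received a single test-compound dose of 5 μM or 1 μM and were kept at 37 °C for 72 h, in minimal RPMI either plain or enriched with folate (2.2 μM), pABA (7.3 μM), pHBA (7.3 μM), tyrosine (111 μM), phenylalanine (90 μM) and tryptophan. SYBR Green staining gave growth inhibition, expressed against untreated wells, with uninfected erythrocytes serving as the background.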

SMILES	growth inhibition [%]
Oc1c(I)cc(I)c2cccnc12	9.57
CN1CCC(c2cc(-c3ccncc3)c(-c3ccc(F)cc3)[nH]2)CC1	72.7
N=C(N)Nc1ccc(-c2ccc(-c3ccc(N=C(N)N)c(Cl)c3)o2)cc1Cl	> 100
Cc1cc(NCCc2ccccc2)nc(NC(=N)Nc2ccc(Cl)cc2)n1	97.7
O=C(Nc1cnc2ccccc2c1)c1cccc(-n2cnnn2)c1	96.4
CC(C)NCC(=O)Nc1cccc(C(=O)Nc2cccc(C(F)(F)F)c2)c1	83.1
Cc1ccc(S(=O)(=O)N2CCN(C(=O)c3cc(-c4ccccc4)n[nH]3)CC2)cc1	87.1
COc1cccn2c(C(=O)N3CCCCC3)c(C(F)(F)F)nc12	15.1
CC(C)(C)n1nc(Cc2ccc(F)c(Cl)c2)c2c(N)ncnc21	< 0
Nc1ncnc2c1ncn2C[C@@H](O)[C@@H](O)C(=O)O	43
Cc1nnc(NC(=O)c2cn(-c3ccccc3)nc2-c2ccccc2C)o1	87.7
Cc1cc(C)n2nc(C(=O)Nc3cc(C(F)(F)F)ccc3N3CCOCC3)nc2n1	77.1
Cc1cc(C)cc(COc2ccc3c(C)c(CCC(=O)O)c(=O)oc3c2C)c1	15.7
O=C(Nc1nc(-c2ccccn2)cs1)c1cncn1-c1ccccc1	7.24
O=C(Nc1ccc(N2CCNCC2)nc1)c1oc(-c2ccccc2)nc1C(F)(F)F	> 100
O=C(NCCc1c[nH]c2ccccc12)c1cc2ccccc2oc1=O	2.31
COc1ccccc1CNC(=O)c1cc(C2CC2)nc2c1cnn2C(C)C	79.8
Cc1ccc(NC(=O)c2cc(S(=O)(=O)NC(C)(C)C)ccc2C)nc1	52.9
CCCc1ccc(S(=O)(=O)Nc2ccc(CN3CCN(CC4CC4)CC3)cc2)cc1	4.1
NC(=O)c1cc(-c2ccsc2)ccc1OCCOc1ccccc1	9.01
COc1ccc(OC)c(NCc2ccc3nc(N)nc(N)c3c2Cl)c1	> 100
FC(F)(F)c1cccc(-c2nc3c(NCc4ccncc4)nccc3[nH]2)c1	> 100

Same assay, conditions: 5 µM; MM + chorismate end-products (CM screening medium); 72 h

SMILES	growth inhibition [%]
Cc1cc2nc(NC(=O)C(C)(C)C)nc(Cl)c2n1Cc1ccc(Cl)cc1	< 0
CCc1cc(=O)n(C)c(SC(C)C(=O)Nc2ccc(F)cc2)n1 (stereo not given)	96.9
COc1cccc(-c2cc3c(Nc4cccnc4)nccc3[nH]2)c1	94.2
CO[C@H]1/C=C\O[C@@]2(C)Oc3c(C)c(O)c4c(O)c(/c(=C/NN5CCN(C)CC5)c(O)c4c3C2=O)=N\C(=O)/C(C)=C\C=C/[C@H](C)[C@H](O)[C@@H](C)[C@@H](O)[C@@H](C)[C@H](OC(C)=O)[C@@H]1C	> 100
CN1CCCN(C(c2ccccc2)c2ccc(Cl)cc2)CC1 (stereo not given)	33.8
CNCCC(Oc1ccc(C(F)(F)F)cc1)c1ccccc1 (stereo not given)	< 0
O=C(C1CCCCC1)N1CC(=O)N2CCc3ccccc3C2C1 (stereo not given)	0.306
C[C@H](C(N)=O)N1CCCC[C@@H]1c1ccc(OCc2cccc(F)c2)cc1	14.2
NCC(c1cccs1)S(=O)(=O)c1ccccc1 (stereo not given)	< 0
Cc1nn(C(=O)Nc2cccc(C(F)(F)F)c2)c(C)c1Sc1ncccn1	80.1
Cc1ccccc1C(=O)N1N=C(Nc2ccccc2)SC1(C)C	< 0
Cc1cc(NC(=O)c2ccc(Oc3ccc(Cl)cc3O)o2)no1	24.4
c1ccc2c(c1)CN(CC1CC1)CC1(CCN(Cc3c[nH]c4cnccc34)CC1)O2	93.1
O=C(Nc1nnc(-c2ccc(Cl)s2)o1)c1ccc(Cl)s1	< 0
COc1ccc(Cn2cnc3c(-c4ccco4)nc(Cl)nc32)cc1	48.9
CCOC(=O)c1c(NC(=O)c2c(F)c(F)c(F)c(F)c2F)sc(C(N)=O)c1C	14.8
Oc1c(I)cc(I)c2cccnc12	< 0
CN1CCC(c2cc(-c3ccncc3)c(-c3ccc(F)cc3)[nH]2)CC1	92.6
N=C(N)Nc1ccc(-c2ccc(-c3ccc(N=C(N)N)c(Cl)c3)o2)cc1Cl	97.4

SMILES	growth inhibition [%]
Cc1cc(NCCc2ccccc2)nc(NC(=N)Nc2ccc(Cl)cc2)n1	86.2
O=C(Nc1cnc2ccccc2c1)c1cccc(-n2cnnn2)c1	86.9
CC(C)NCC(=O)Nc1cccc(C(=O)Nc2cccc(C(F)(F)F)c2)c1	89.3
Cc1ccc(S(=O)(=O)N2CCN(C(=O)c3cc(-c4ccccc4)n[nH]3)CC2)cc1	82.9
COc1cccn2c(C(=O)N3CCCCC3)c(C(F)(F)F)nc12	< 0
CC(C)(C)n1nc(Cc2ccc(F)c(Cl)c2)c2c(N)ncnc21	54.9
Nc1ncnc2c1ncn2C[C@@H](O)[C@@H](O)C(=O)O	48.6
Cc1nnc(NC(=O)c2cn(-c3ccccc3)nc2-c2ccccc2C)o1	83.6
Cc1cc(C)n2nc(C(=O)Nc3cc(C(F)(F)F)ccc3N3CCOCC3)nc2n1	75.9
Cc1cc(C)cc(COc2ccc3c(C)c(CCC(=O)O)c(=O)oc3c2C)c1	< 0
O=C(Nc1nc(-c2ccccn2)cs1)c1cncn1-c1ccccc1	65
O=C(Nc1ccc(N2CCNCC2)nc1)c1oc(-c2ccccc2)nc1C(F)(F)F	96.6
O=C(NCCc1c[nH]c2ccccc12)c1cc2ccccc2oc1=O	< 0
COc1ccccc1CNC(=O)c1cc(C2CC2)nc2c1cnn2C(C)C	87.1
Cc1ccc(NC(=O)c2cc(S(=O)(=O)NC(C)(C)C)ccc2C)nc1	93
CCCc1ccc(S(=O)(=O)Nc2ccc(CN3CCN(CC4CC4)CC3)cc2)cc1	66.4
NC(=O)c1cc(-c2ccsc2)ccc1OCCOc1ccccc1	4.73
COc1ccc(OC)c(NCc2ccc3nc(N)nc(N)c3c2Cl)c1	96.1
FC(F)(F)c1cccc(-c2nc3c(NCc4ccncc4)nccc3[nH]2)c1	95.4
